Screens (PubChem)
IL-1B inflam inh = qHTS for Inhibitors of Inflammasome Signaling: IL-1-beta AlphaLISA Primary Screen; THP-1 LPS/ATP IL-1B secretion, AlphaLISA, 16 h; hits give low values; activity change, % at 57.5 µM; 360,000 compounds, 4.7% hits; AID 743279, 2014; in the data active = activity change below about -50%; inconclusive = mostly about -30% to -49%
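Secreted IL-1B measured by AlphaLISA bead assay after 16 h compound exposure of THP-1 cells; compounds (final up to 57.5 uM) added 1 h before LPS (250 ng/mL) and ATP (1.25 mM) stimulation; lower signal means less secretion.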
USP1-UAF1 inh = Inhibitors of USP1/UAF1: Primary Screen. Ubiquitin carboxyl-terminal hydrolase 1 (Homo sapiens), O94782. recombinant USP1/UAF1, Ub-Rhodamine cleavage fluorescence. Potency, µM (series often up to 57.1 µM), most hits filed as inhibitors. 390,000 compounds, 0.23% hits. AID 743255, 2014; also: nearly all actives have a fitted effect of over 60% in size
Target sequence (O94782 whole entry, looked up): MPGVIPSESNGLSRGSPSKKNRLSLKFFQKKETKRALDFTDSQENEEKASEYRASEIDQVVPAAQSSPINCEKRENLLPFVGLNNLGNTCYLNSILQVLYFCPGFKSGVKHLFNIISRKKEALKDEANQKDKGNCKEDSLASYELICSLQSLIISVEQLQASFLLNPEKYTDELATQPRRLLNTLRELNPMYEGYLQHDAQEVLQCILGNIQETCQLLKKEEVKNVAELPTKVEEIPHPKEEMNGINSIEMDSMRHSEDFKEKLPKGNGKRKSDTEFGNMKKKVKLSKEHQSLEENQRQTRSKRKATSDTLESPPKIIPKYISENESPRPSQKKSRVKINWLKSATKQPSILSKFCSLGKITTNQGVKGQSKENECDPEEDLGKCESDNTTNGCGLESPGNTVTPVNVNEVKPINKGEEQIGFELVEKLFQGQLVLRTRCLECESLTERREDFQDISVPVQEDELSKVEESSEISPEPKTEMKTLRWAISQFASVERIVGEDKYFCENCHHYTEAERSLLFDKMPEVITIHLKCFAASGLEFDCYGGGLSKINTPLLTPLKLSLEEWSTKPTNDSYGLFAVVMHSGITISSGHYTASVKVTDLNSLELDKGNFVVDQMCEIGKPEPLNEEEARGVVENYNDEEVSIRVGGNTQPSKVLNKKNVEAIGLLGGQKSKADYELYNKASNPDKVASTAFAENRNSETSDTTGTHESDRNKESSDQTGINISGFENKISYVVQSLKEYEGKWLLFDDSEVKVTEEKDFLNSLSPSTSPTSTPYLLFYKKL
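USP1/UAF1 complex (1 nM) preincubated 15 min at room temperature with compound, then Ub-Rho substrate (150 nM final) added. Kinetic fluorescence at 480/540 nm over 6 reads at 60 s intervals; 50 mM HEPES pH 7.8, 0.5 mM EDTA, 0.1 mg/ml BSA, 1 mM TCEP, 0.01% Tween-20.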
USP2a inh = qHTS Assay for Inhibitors of Ubiquitin-specific Protease USP2a Using CHOP2 as the Reporter; USP2 core, Ub-CHOP2 coupled fluorogenic reporter, 485/531; 330,000 compounds, 0.01% hits; Potency, µM (highest dose often 38.3 µM), usual class: inhibitors; AID 463254, 2010; Ubiquitin carboxyl-terminal hydrolase 2 (Homo sapiens), O75604
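Cell-free coupled assay: 10nM USP2 core preincubated 30min RT with compound in Tris-HCl pH 8.0/CaCl2/CHAPS buffer, then 25nM Ub-CHOP2 and 25nM reporter substrate; fluorescence (Ex 485/Em 531) read after 60min RT, normalized to NEM inhibition, concentration-response curves fitted.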
ATXN viability = Viability Counterscreen for Primary qHTS for Inhibitors of ATXN expression | S2 cells (HEK-293 line with an ATXN2-luciferase reporter) viability, CellTiter-Fluor protease fluorescence, 24 h | Potency, µM (highest dose often 56.7 µM), most hits filed as cytotoxic | 400,000 compounds, 0.49% hits; also: nearly all actives have a fitted effect of over 40% in size
ATXN2 expr inh = Primary qHTS for Inhibitors of ATXN expression; 360,000 compounds, 0.72% hits; Potency, µM (top dose mostly 57 µM), most hits filed as inhibitors; HEK-293 ATXN2-luciferase reporter, luminescence, 24 h; also: nearly all actives have a fitted effect of over 55% in size
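qHTS (up to 57 uM final) was run with 24 h compound exposure of reporter cells at 37 °C. Each well was multiplexed: SteadyGlo luminescence measured ATXN2-luciferase expression after a fluorogenic Gly-Phe-AFC viability readout (25 uM final).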
A number is an active result; i = inactive; ? = inconclusive; nt = no result shown; ! = not active in a repeat; [ ] = another dose, or the depositor's remark. An excerpt weighted towards active compounds, which were near 4.8% of everything screened. Unless noted, calls follow the shape of the dose curve; as a rule, active = well fitted curve in the direction sought with a large enough effect; inconclusive = small, poorly fitted or top-dose-only effect, or another doubt; inactive = no such curve, though single readings can be large; an effect the other way counts as inactive or inconclusive.

SMILES	IL-1B inflam inh	USP1-UAF1 inh	USP2a inh	ATXN viability	ATXN2 expr inh
CNCCC(Oc1ccc(C(F)(F)F)cc1)c1ccccc1 (centres undefined)	?	i	i	32µM	28µM!
COc1ccc(-c2c3c(nc4sc5c(Cl)nc(C)nc5c24)CCC3)cc1	i	i	i	?	i
Oc1ccc2c3c1O[C@H]1[C@@H](O)CC[C@]4(O)[C@H](C2)N(CC2CCC2)CC[C@@]314	nt	nt	nt	i	nt
COP(=S)(OC)SCn1nnc2ccccc2c1=O	-93	i	nt	i	i
COc1cc(/C=C/c2nc3ccccc3c(=O)n2-c2ccc(O)cc2)ccc1O	-65	i	i	i	i
C=C(C=O)C[C@@H]1C[C@H](O)C2OC3C[C@]4(C)OC5/C=C\CC6OC7C(CC=CCC6OC5CCCC4OC3CC2O1)OC1CC2OC3CC(=O)OC3C[C@@H](C)C[C@@]2(C)OC1C[C@@H]7C (some centres undefined)	-102	i	i	1.8µM	1.6µM
CSc1ccc(C(=O)C2CCCN(Cc3cc4ccccc4[nH]3)C2)cc1 (centres undefined)	-100	i	i	i	i
CCOC(=O)[C@]12Cc3ccccc3[C@H]1N(C(C)C)C(=O)c1ccccc12	-116	nt	nt	nt	?
COc1ccc(Cn2c(N)c(C(=O)NCc3ccco3)c3nc4ccccc4nc32)cc1OC	?	?	i	i	?
COc1ccccc1CNC(=O)C(NS(=O)(=O)c1ccc2c(c1)oc(=O)n2C)C(C)C (centres undefined)	i	?	i	i	i
COCCOC(=O)c1c(N)n(Cc2ccco2)c2nc3ccccc3nc12	i	i	i	nt	i
COc1cc(/C=C/[N+](=O)[O-])ccc1OC(=O)c1cccnc1	?	i	i	?	nt
CC(C)Oc1cccc(NC(=O)c2ccccc2C(F)(F)F)c1	nt	nt	nt	i	i
COC(=O)C1=C(c2ccc(-c3ccccc3)c(F)c2)C[C@@H]2CC[C@H]1N2C(=O)N1CCCC1	-69	i	i	?	?
COc1ccc(S(=O)(=O)Nc2cc([N+](=O)[O-])ccc2OC)cc1	i	i	i	?	i
O=C(NC(O)C(Cl)(Cl)Cl)NC(O)C(Cl)(Cl)Cl (centres undefined)	nt	nt	nt	i	i
C[C@H](CO)N1C[C@H](C)[C@@H](CN(C)Cc2ccc(-c3ccccc3)cc2)Oc2c(NC(=O)c3ccncc3)cccc2C1=O	i	i	i	?	?
CS(=O)(=O)c1ccc(C(=O)C2C(=O)CCCC2=O)c([N+](=O)[O-])c1	nt	nt	nt	i	i
COC(=O)C1=C(c2ccc(F)cc2OCc2ccccc2)C[C@@H]2CC[C@H]1N2C(=O)NCc1ccc([N+](=O)[O-])cc1	-58	i	i	?	i
C=C1C/C(=C\C)C(=O)O[C@@H]2CCN3CC=C(COC(=O)[C@@]1(C)O)[C@H]23	nt	nt	nt	i	nt
Cc1nc2ccccc2c(=O)n1-c1ccccc1[N+](=O)[O-]	i	i	i	i	nt
Cc1cc(N2CCCC2)ccc1C=C(C#N)C#N	i	i	i	i	i[11.3 µM]
CN1CCN(c2cc(N3CCCCCC3)c(F)cc2[N+](=O)[O-])CC1	-56	i	i	i	i
O=C(Nc1ccccc1-c1ccc(Cl)cc1)c1cccnc1Cl	nt	nt	nt	i	?
CCN1C(=O)/C(=C\c2ccc([N+](=O)[O-])s2)C(=O)NC1=S	nt	nt	i	nt	nt
SMILES	IL-1B inflam inh	USP1-UAF1 inh	USP2a inh	ATXN viability	ATXN2 expr inh
Cc1ccsc1/C=C1\C(=O)NC(=S)N(C)C1=O	-94	i	i	?	nt
Cc1ncc(CO)c2c1Oc1nc(-c3ccccc3Cl)nc(SCc3ccccc3F)c1C2	nt	?	nt	i	i
CC1CCOC(=O)C=CC=CC(=O)OC2CC3OC4C5OC5(C)C(O)CC4(COC(=O)C1O)C2(C)C31CO1 (centres undefined)	-104	i	nt	0.27µM	0.27µM
O=c1[nH]c2cc(Cl)ccc2n1C1CCNCC1	nt	nt	nt	i	i
Oc1ccccc1-c1ccccc1	nt	nt	nt	i	i
CCCOc1ccc(C(=O)Nc2ccc(-c3cc4ccccc4oc3=O)c(C)c2)cc1	nt	i	nt	?	?
CCC1=Nc2cc(C(=O)N3CCC4(CC3)OCCO4)ccc2Sc2ccccc21	i	?	i	?	i
CC(=O)Nc1ccccc1C(=O)OCc1ccc(C(=O)c2ccccc2)cc1	-55	i	i	i	i
Nc1c(C(=O)NCC2CCCO2)c2nc3ccccc3nc2n1Cc1ccco1 (centres undefined)	-71	i	i	nt	?
CCN(CC)c1ccc(C=C2C(=O)NC(=S)NC2=O)cc1	-97	i	i	?	nt
C[C@@H]1O[C@@H](O[C@H]2C[C@@H](O)[C@]3(CO)[C@@H]4C(CC[C@]3(O)C2)[C@@]2(O)CC[C@H](C3COC(=O)C3)[C@@]2(C)C[C@H]4O)[C@H](O)[C@H](O)[C@H]1O (some centres undefined)	-65	i	i	?	1.6µM
CN(C)N=O	i	i	i	i	i
CCCNC(=O)c1c(N)n(Cc2ccco2)c2nc3ccccc3nc12	-89	?	i	nt	i
Cc1ccc2cc(C=C(C#N)C#N)c(Cl)nc2c1	-96	i	i	i	i
CCOC(=O)CC(NC(=O)C(Cc1ccc(N(CCCl)CCCl)cc1)NC(C)=O)C(=O)OCC (centres undefined)	-79	i	i	?	i
CCOC(=O)[C@]12Cc3cc(C)ccc3[C@H]1N(C1CCCCC1)C(=O)c1ccccc12	-111	nt	nt	3.5µM	4.5µM
Cc1nc(-c2ccc(-c3ccc(C(=O)N4CCc5cc6c(cc54)C4(CCN(C)CC4)CO6)cc3)c(C)c2)no1	nt	nt	nt	nt	i
CCCSP(=O)(OCC)SCCC	nt	nt	nt	i	i
O=C(COc1ccc(Cl)cc1)N(c1ccccc1Cl)C1CN2CCC1CC2 (centres undefined)	-75	i	i	i	i
Cc1cc(N(CCCl)CCCl)ccc1/C=N/NC(=O)c1ccco1	i	i	i	i	?
S=C(SSC(=S)N1CCCCC1)N1CCCCC1	nt	nt	nt	10µM!	i
O=c1[nH]c2ccccc2n1C1CCN(C(c2cc3ccccc3o2)c2nnnn2-c2ccc3c(c2)OCCO3)CC1 (centres undefined)	?	nt	nt	?	13µM
C[C@H]1CC[C@@H]2[C@@H](C)[C@H]3[C@H](C[C@H]4[C@@H]5CC=C6C[C@@H](O[C@@H]7O[C@H](CO)[C@H](O)[C@H](O[C@@H]8O[C@H](CO)[C@@H](O)[C@H](O)[C@H]8O)[C@H]7O[C@@H]7O[C@@H](C)[C@H](O)[C@@H](O)[C@H]7O)CC[C@]6(C)[C@H]5CC[C@]34C)N2C1	-98	?	i	nt	?
C#C[C@@]1(O)CC[C@@H]2[C@@H]3CCC4=CC(=O)CC[C@@]4(C)[C@H]3CC[C@]21C	nt	nt	nt	i	nt
CC(O)C1C=CC=CC(=O)OC2CC3OC4C5OC5(C)C(O)CC4(COC(=O)C(O)C(C)CCO1)C2(C)C31CO1 (centres undefined)	-100	i	nt	?	?
